Measured values from publication PMC7819943, “Rice protein-binding microarrays: a tool to detect cis-acting elements near promoter regions in rice”.
Over roughly 35,000 sequences, “fluorescence intensity (a.u.)” has its median near 10,000; the highest 2% begin near 52,000. Many of the other results were omitted from the sample, so the highest values are more common in it than they were.

Target: T1, OsWOX13 (Oryza sativa, UniProt Q5QMM3 1-267)
T1 sequence: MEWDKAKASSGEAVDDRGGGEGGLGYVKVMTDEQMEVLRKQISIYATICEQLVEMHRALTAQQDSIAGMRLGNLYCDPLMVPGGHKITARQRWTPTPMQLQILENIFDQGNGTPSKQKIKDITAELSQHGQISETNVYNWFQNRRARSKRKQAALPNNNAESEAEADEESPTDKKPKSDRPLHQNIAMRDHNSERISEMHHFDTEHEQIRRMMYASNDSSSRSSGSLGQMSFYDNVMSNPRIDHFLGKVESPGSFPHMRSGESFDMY
Assay: protein-binding microarray (RPBM); PBS, 2% BSA, 51.3 ng/ul salmon testes DNA, 50 uM zinc acetate, 200 nM TF, 25 C, 1 h; high values mean tight binding
Conditions: protein: recombinant; tags: N-terminal polyhistidine and DsRed monomer fusion (pET32a); label: CyDye5-dUTP incorporated in the synthesized complementary strand; 3' TTTTT single-stranded linker to array surface; dsDNA, one strand shown
In short: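 Binding signal is defined as the fluorescence intensity of each feature in arbitrary units, read on an Axon 4000B scanner. Transcription factors with N-terminal polyhistidine and DsRed fusions came from E. coli BL21-CodonPlus and were purified on Ni–NTA. They were incubated at 200 nM for 1 h at 25 °C on a custom Agilent array that had been made double-stranded with Cy5-dUTP, with 50 µM zinc acetate present, and the array was washed.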

| Sequence | binding signal |
| --- | --- |
| TCTCTGTGATTGAAACCTTGTCTCTGAAATGCTTGAGGGCCGGAGTCACCTAGTGCAG | 55400 fluorescence intensity (a.u.) |
| ACACAATTATGTCAAGTTCAATTCTCAAGTTTGAATTGGGCGGAGTCACCTAGTGCAG | 5050 fluorescence intensity (a.u.) |
| ACACCAATTGAACATTTGGATGTAAACATTAGGGATGCTGCGGAGTCACCTAGTGCAG | 3400 fluorescence intensity (a.u.) |
| AGTGATAAATTTGAGTGATTACTATATGACACCGTTGTGTCGGAGTCACCTAGTGCAG | 55700 fluorescence intensity (a.u.) |
| GGTAATATTTTGATTAAATTTGACTAAATTTTGTTTAAAACGGAGTCACCTAGTGCAG | 11800 fluorescence intensity (a.u.) |
| ATGATTAGAGAGAATGGGTTTAGTTATTTGTTGATCCACACGGAGTCACCTAGTGCAG | 29400 fluorescence intensity (a.u.) |
| TTTATTGATTGAGAGGAACTATCTACCTCTGTAATGACATCGGAGTCACCTAGTGCAG | 46600 fluorescence intensity (a.u.) |
| GCAGTCCATTAACACGTGATTAATTAAGTATTAGTTAATTCGGAGTCACCTAGTGCAG | 21800 fluorescence intensity (a.u.) |
| TAAAATTAGTCAAACTTAAAGCAGTTTGATTTTGACTAAACGGAGTCACCTAGTGCAG | 3740 fluorescence intensity (a.u.) |
| CATTGAATGTTTGGACACTAATTATAAATATTAAACGTAGCGGAGTCACCTAGTGCAG | 9090 fluorescence intensity (a.u.) |
| CCCAAATAGAAGTAGAATTGAGACACTGAGTGGTGCAAAGCGGAGTCACCTAGTGCAG | 3400 fluorescence intensity (a.u.) |
| TGAAGATTGATGAGATGGACGGTACCATTGCCGATGCTGTCGGAGTCACCTAGTGCAG | 56700 fluorescence intensity (a.u.) |
| TGCACCAATTTGATTGATACCAATTTGCTTTAATTTCGTCCGGAGTCACCTAGTGCAG | 57200 fluorescence intensity (a.u.) |
| ATACTTAATTAATGATACGATAATTGAATTTATTCTCTCCCGGAGTCACCTAGTGCAG | 49900 fluorescence intensity (a.u.) |
| TCTGACCTGAAAGTCTCAATCAGACAGCTTTCGAAAAGGACGGAGTCACCTAGTGCAG | 4260 fluorescence intensity (a.u.) |
| AATGATTGACAATACTTAGATTTCTTCCCTTAATTACATCCGGAGTCACCTAGTGCAG | 54400 fluorescence intensity (a.u.) |
| TTGGAAGTTTGATTGAAATTGGAACGATGTGACGGGAAAGCGGAGTCACCTAGTGCAG | 23300 fluorescence intensity (a.u.) |
| TTGGATTAGAATTTAATTTGAAGACGACATCCATTGGATACGGAGTCACCTAGTGCAG | 28700 fluorescence intensity (a.u.) |
| GTTTATAATAATTAAAACTTAATTAATCACATGTTATTACCGGAGTCACCTAGTGCAG | 22900 fluorescence intensity (a.u.) |
| AAGATACGTGATTGAAATCATTCCATTATGGACGACATTGCGGAGTCACCTAGTGCAG | 54000 fluorescence intensity (a.u.) |
| AATGTAATGTAACAAATTTGTCTAAAAGGATTGAACTTGGCGGAGTCACCTAGTGCAG | 12400 fluorescence intensity (a.u.) |

| Sequence | binding signal |
| --- | --- |
| TAAATTGTACATGATATATGTCAAGTGTCAACGTCTGATTCGGAGTCACCTAGTGCAG | 5030 fluorescence intensity (a.u.) |
| TGTCTAATTGGTATCGTGAAGACTCTGAACCATTTCCATCCGGAGTCACCTAGTGCAG | 35200 fluorescence intensity (a.u.) |
| GTAGCAATCAAATATGGGCCGGTCAATTGTTCGCGGTAGACGGAGTCACCTAGTGCAG | 4130 fluorescence intensity (a.u.) |
| TTCTGATCACAGATCAATTACTCTTGATCGCCCATTTATTCGGAGTCACCTAGTGCAG | 9590 fluorescence intensity (a.u.) |
| ATAATAAGTTAAAACCTAATCAATCATACGCTAATGACTTCGGAGTCACCTAGTGCAG | 6780 fluorescence intensity (a.u.) |
| AATTGTCCCTGATTGACACCTCTTACTTGACCCTTCTTTCCGGAGTCACCTAGTGCAG | 42600 fluorescence intensity (a.u.) |
| CATAATTGCACGATCATTGATTTTGGAACATTCTGAGGCTCGGAGTCACCTAGTGCAG | 57100 fluorescence intensity (a.u.) |
| ATGACTTGACGAGGTAAATAAAATTGGACCGGGCAGCAAACGGAGTCACCTAGTGCAG | 3900 fluorescence intensity (a.u.) |
| GTTACCTATTAATTAATAGGAAGATGATATAAATAGTTTACGGAGTCACCTAGTGCAG | 19400 fluorescence intensity (a.u.) |
| CGTTTTGATGGATGGCTCAGATCGGTTCCGAATCGATCAACGGAGTCACCTAGTGCAG | 5120 fluorescence intensity (a.u.) |
| AAACATTAATTAATACCATAATAGTTAGGTGACAATTGACCGGAGTCACCTAGTGCAG | 27100 fluorescence intensity (a.u.) |
| TCTGATTATTAATTATCACTTTATCAGTCTCCAACGTTTACGGAGTCACCTAGTGCAG | 40900 fluorescence intensity (a.u.) |
| TAATAGATAGATAGATAGATAGATAGATTAGTAATTTAGACGGAGTCACCTAGTGCAG | 30600 fluorescence intensity (a.u.) |
| TATGTGATTATCTTCTCCATACCATCATGTTCTAGATACGCGGAGTCACCTAGTGCAG | 24900 fluorescence intensity (a.u.) |
| TATAATTACATTGTAACTGTATTGTAAATACATTTTAATTCGGAGTCACCTAGTGCAG | 5830 fluorescence intensity (a.u.) |
| AACAAGATTGTGATTCATACATCTGCATCTTATTTTGTATCGGAGTCACCTAGTGCAG | 3650 fluorescence intensity (a.u.) |
| TTATTGATTGATTGAATCAGACTGAAATTCCAAACCACGACGGAGTCACCTAGTGCAG | 63100 fluorescence intensity (a.u.) |
| ATTGATTGTAGCCAAAATAAATTTTACTAAATTTTGCCAACGGAGTCACCTAGTGCAG | 32500 fluorescence intensity (a.u.) |
| AATATACTTAATTACCTCTATTAGTTAATATACTTAACACCGGAGTCACCTAGTGCAG | 12000 fluorescence intensity (a.u.) |
| TAATAATTATAATTAATTACCGGAGTTACTTATTCTAAACCGGAGTCACCTAGTGCAG | 60400 fluorescence intensity (a.u.) |
| GGAACAGGTACCATAATTGTTAATAACCTAATACTGGGCCCGGAGTCACCTAGTGCAG | 5270 fluorescence intensity (a.u.) |
